# Sampled rows, rich in hits. Any-hit rate of the full collection: about 2.2%.
# S2 tox = viability counter-screen for ATXN expression inhibitors. Potency, µM (titrated, usually from 56.7 µM), usual class: cytotoxic. S2 cells (HEK-293 line with an ATXN2-luciferase reporter) viability, CellTiter-Fluor protease fluorescence, 24 h. 0.49% of 400,000 active. AID 651635; note: nearly all actives have a fitted effect of over 40% in size
# LDHA inh = blocks human lactate dehydrogenase A | activity change, % (values are at about 110 or 230 µM) | 0.15% of 480,000 active | purified LDHA, NADH/diaphorase-resazurin fluorescence; active compounds read low | P00338; in the data active = activity change below about -30%; inconclusive = mostly about -25% to -30%
#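 Human LDH5 (2 nM) was incubated with 0.06 mM NADH and 0.2 mM pyruvate for 5 min at room temperature in Tris pH 7.4. Remaining NADH was coupled through diaphorase/resazurin, and resorufin fluorescence was read at 0 and 20 min.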
# ATXN2 expr inh = reduces ATXN2 reporter expression in HEK-293 cells; 0.72% of 360,000 active; HEK-293 ATXN2-luciferase reporter, luminescence, 24 h; Potency, µM (series often up to 57 µM), actives largely listed as inhibitors; note: nearly all actives have a fitted effect of over 55% in size
#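 ATXN2-luciferase reporter cells (luciferase flanked by upstream and downstream ATXN2 gene portions) were treated 24 h at 37 °C with compounds at up to 57 uM. SteadyGlo luminescence gave expression; GF-AFC fluorescence gave viability.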
# HepG2 viability = kills HepG2 cells in TGF-b inhibitor counter-screen; HepG2 CAGA-GFP viability, ATP luminescence, 18 h; Potency, µM (highest dose often 46.1 µM), usual class: cytotoxic; 0.76% of 410,000 active; AID 588856
#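 CellTiter-Glo luminescence gave cytotoxicity after 18 hours at 37 degrees C. The cells were HepG2 CAGA-GFP in 1% FBS DMEM, stimulated with 500 pg/mL TGF-beta after compound addition. %Activity was normalised to no-cell wells (complete cell-killing) and DMSO (no toxicity), and curves were fitted and classified.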
# TGFb SMAD3 inh = TGF-b pathway inhibition; HepG2 CAGA-GFP TGF-b/SMAD3 reporter, GFP fluorescence, 18 h; TGF-beta stimulated, 500 pg/mL final; Potency, µM (doses to about 46.1 µM), usual class: inhibitors; 1.2% of 410,000 active; AID 588855; note: nearly all actives have a fitted effect of over 65% in size
#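 HEPG2 CAGA-GFP, 1000 cells/well; 2 h settle, 37 C; cpd via pin tool; TGF-b 500 pg/mL final; 18 h, 37 C; GFP imaging ex488/em500-530; %Activity normalised to -TGF-b and +DMSO controls; CRC fit, curve class.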
# mIDH1 inhibitor = human IDH1 R132H inhibition; O75874; Potency, µM (titrated, usually from 76.6 µM), hits mostly inhibitors; 0.093% of 390,000 active; AID 602179; IDH1-R132H enzyme, NADPH consumption, diaphorase/resazurin fluorescence; note: nearly all actives have a fitted effect of over 65% in size
# Target sequence (O75874 whole entry R132H, stated change not applied): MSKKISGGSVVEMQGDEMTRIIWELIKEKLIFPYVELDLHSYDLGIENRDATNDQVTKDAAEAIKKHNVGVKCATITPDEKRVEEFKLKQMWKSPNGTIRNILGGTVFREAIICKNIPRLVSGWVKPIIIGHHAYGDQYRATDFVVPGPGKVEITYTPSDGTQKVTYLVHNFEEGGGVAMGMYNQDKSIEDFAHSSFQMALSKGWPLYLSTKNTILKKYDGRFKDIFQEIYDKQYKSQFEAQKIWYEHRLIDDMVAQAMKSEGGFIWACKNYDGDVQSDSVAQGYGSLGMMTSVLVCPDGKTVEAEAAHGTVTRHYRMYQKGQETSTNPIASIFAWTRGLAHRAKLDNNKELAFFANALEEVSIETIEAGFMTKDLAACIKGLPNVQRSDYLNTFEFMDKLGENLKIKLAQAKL
#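 IDH1-R132H (0.5 ug/mL) preincubated 30 min with compound, then NADPH (0.016 mM) and alpha-KG (2 mM) added; 80 min at RT, pH 7.5. Remaining NADPH coupled via diaphorase/resazurin to fluorescence (540/590 nm); concentration-response curves normalized to no-enzyme control.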
# A number is an active result; 0 = inactive; ? = inconclusive; - = no result given; ! = not confirmed by another sample; [ ] = dose if it differs, or a comment. Unless noted, calls come from the whole dose curve; as a rule, active = well fitted curve in the direction sought with a large enough effect; inconclusive = small, poorly fitted or top-dose-only effect, or another doubt; inactive = no such curve, though single readings can be large; an effect the other way counts as inactive or inconclusive.
SMILES,S2 tox,LDHA inh,ATXN2 expr inh,HepG2 viability,TGFb SMAD3 inh,mIDH1 inhibitor
CN1CCN(c2nc(Nc3ccc(F)cc3)nc(Nc3ccc(F)cc3)n2)CC1,?,0,25µM,13µM,?,0
CN(C)c1ccc(/C=C/c2cc3ccccc3cn2)cc1,-,-,-,0,11µM,-
CCOc1ccc(NC(C(=O)Nc2cccc(C(C)=O)c2)c2ccccc2)cc1 (configuration not stated),0,0,0,0,0,0
COc1ccccc1OCC(=O)NC1CCCc2ccccc21 (configuration not stated),0,0,0,0,0,0
COC(=O)c1ccc(NC(=O)CSc2nc3cc4ccccc4cc3[nH]2)cc1,0,0,0,0,?,0
COC(=O)C1=C(C)N(CC2CC2)C(=NCc2cccc(Cl)c2)N[C@H]1c1ccccc1,0,0,0,0,?,0
Cc1cc(C(F)(F)F)c2c(N)c(C(=O)NC3CC3)sc2n1,0,0,0,0,0,0
COc1cc(/C=C(/C#N)C(=O)NCCc2c[nH]c3ccccc23)ccc1OCc1ccccc1F,10µM,0,7.1µM,0,0,0
O=C(CCl)Nc1cn(-c2ccccc2)nc1-c1ccccc1,8.91µM,0,-,22.4µM,?,0
O=[N+]([O-])c1c(NCCCO)cc(SCc2ccco2)c2nonc12,-,0,0,0,11µM,0
Cc1onc(-c2ccccc2)c1C(=O)OCC(=O)Nc1ccc(OC(F)(F)F)cc1,0,0,?,0,13µM,0
CCOc1ccc(S(=O)(=O)Nc2ccc3c(c2)c(C(C)=O)c(C)n3S(=O)(=O)c2ccc(OCC)cc2)cc1,-,0,-,0,11.2µM,0
Cc1ccc(C)c(NC(=O)c2ccccc2NS(=O)(=O)c2cc([N+](=O)[O-])ccc2C)c1,0,0,?,0,2.51µM,0
COc1ccc(-c2csc(N(CCCN(C)C)C(=O)c3ccccc3C)n2)cc1,0,0,?,10µM,?,0
Cc1ccc(S(=O)(=O)c2ncccc2N)cc1,0,0,-,0,0,0
COc1ccccc1C(=O)Nc1nc2ccccc2[nH]1,0,0,0.32µM,2.8µM,0,0
C=CCOc1ccc(/C=C/C(=O)OCC(=O)Nc2c(C)n(C)n(-c3ccccc3)c2=O)cc1,0,0,0,0,0,0
CC(C)(C)c1ccc(O)c(O)c1,71µM!,0,40µM!,0,0,0
CCCC(=O)NC(c1ccccc1Cl)c1ccc2cccnc2c1O (configuration not stated),0,0,3.2µM,0,?,0
COc1cccc(/C=N/NC(=O)CNC(=O)C2COc3ccccc3O2)c1O (configuration not stated),0,0,8.9µM,0,0,0
Cc1[nH]nc(-c2ccc(OCc3cnn(-c4ccccc4)c3)cc2O)c1Oc1ccc(F)cc1,0,0,0,0,?,0
CN(C)CCNC(C(=O)Nc1cccc(S(=O)(=O)N2CCOCC2)c1)c1ccccc1 (configuration not stated),0,0,0,0,0,0
COc1ccc(C(=O)N2CCN(C(=O)OC(C)(C)C)CC2)c(OC)c1OC,-,0,-,-,-,-
COc1ccccc1-c1cc(C(F)(F)F)nc(NCc2ccco2)n1,0,0,0,0,0,0
Cc1cc2ccc3ccccc3c2cc1CN(C)C,0,0,0,0,16µM,0
SMILES,S2 tox,LDHA inh,ATXN2 expr inh,HepG2 viability,TGFb SMAD3 inh,mIDH1 inhibitor
Cc1cc[n+](CC[n+]2ccc(C)cc2)cc1,0,0,0,0,0,0
NC(=O)c1cc([N+](=O)[O-])ccc1NCc1ccc(N)cc1,0,0,3.55µM,0,?,0
S=c1[nH]nc(-c2cc(-c3ccccc3)n[nH]2)n1/N=C/c1ccc(Cl)c(Cl)c1,?,-42,0,0,?,0
C=CCn1c(=O)/c(=C/c2ccc(O)cc2)s/c1=C(/C#N)c1nnc2n1CCCCC2,0,0,0,0,0,0
CCOc1cccc(-c2c(C(=O)N/N=C/c3sccc3C)nnn2-c2nonc2N)c1,0,0,-,4.5µM,10µM,0
Cc1ccc2c(c1)C(=O)C(=O)N2Cc1ccc(OC(C)C)cc1,?,0,?,0,10µM,0
Oc1ccc(/C=C/c2nc(-c3ccccc3O)n(-c3ccccc3)n2)c(O)c1,-,0,-,14.1µM,11.2µM,0
CN(C)CC=CC(=O)Nc1cc2c(Nc3ccc(F)c(Cl)c3)ncnc2cc1O[C@H]1CCOC1,-,-,27.3µM,-,-,-
COc1ccc(CNc2nn3c(-c4cccc(C(=O)N(C)C)c4)cnc3s2)cc1,?,0,0,0,?,-
O=C1c2ccccc2C(=Cc2cccs2)c2ccccc21,-,0,-,-,-,-
CCCC(=O)NC1=C(Cl)C(=O)c2ccccc2C1=O,-,0,0,0,0,0
Cc1ccc(NC2=C(Cl)C(=O)c3ccccc3C2=O)cc1,-,0,?,0,?,0
Cn1cc(CN2CCC(C(=O)NC(c3ccc(F)cc3)c3ccc4ccccc4n3)CC2)c2ccccc21 (configuration not stated),28µM,0,28µM,10µM,?,-
CCOC(=O)c1ccc(N2C(=O)c3n[nH]c(-c4ccco4)c3C2c2ccccc2OC)cc1 (configuration not stated),?,0,?,5µM,?,0
COc1ccccc1C(=O)NCCC(=O)Nc1nc2ccccc2[nH]1,0,0,?,0,0,0
COc1ccc2cc(C(=O)C3CCCN(C(=O)/C=C/c4ccccn4)C3)ccc2c1 (configuration not stated),0,0,0,12.6µM,0,0
COc1ccc(CC(N)c2csc(NC(=O)c3ccccc3)n2)cc1 (configuration not stated),?,0,0,0,0,-
O=C(NCC(=O)N1CCCC1c1ccccc1)c1ccc(Cl)c(Cl)c1 (configuration not stated),-,0,-,-,-,-
COc1cccc(/C=N/NC(=O)c2ccc(-c3ccccc3)cc2)c1O,?,0,3.2µM,0,?,0
CCc1ccc(S(=O)(=O)/N=C2\C=C(Nc3ccc(O)cc3)C(=O)c3ccccc32)cc1,7.08µM,0,3.55µM,1.12µM,0.891µM,0
O=C1C=C(Nc2ccc(O)cc2)C(=O)c2ccccc21,?,0,0,11µM,10µM,0
Cc1ccc(-n2c(=O)c3sccc3n(Cc3cc(=O)n4cc(Cl)ccc4n3)c2=O)cc1F,0,0,0,0,0,0
CCN=C1SC(CC(=O)NCC)C(=O)N1CC (configuration not stated),0,0,0,0,0,0
COc1ccc(-c2cc(C(=O)Nc3c(C)n(C)n(-c4ccccc4)c3=O)c3ccccc3n2)cc1OC,0,0,0,0,0,0
CC1CCN(S(=O)(=O)c2ccc3c(c2)CC(C)N3C(=O)C2CCC2)CC1 (configuration not stated),0,0,-,0,?,0
COc1cc(OC)cc(C(=O)Nc2ccc3nc4c(c(Nc5ccc(OC)c(OC)c5)c3c2)CCCC4)c1,28µM,0,20µM,16µM,13µM,?
COc1cc(OC)c2c(-c3cccc(-c4ccc(CO)cc4)c3)cc(=O)oc2c1,0,0,?,0,5µM,0
COc1cccc(/C=N/NC(=O)c2cc(-c3ccccn3)nc3ccccc23)c1O,?,0,5µM,0,0,0
CCOc1ccc(OCC)c(NC(=O)C2C3C=CC(O3)C2C(=O)NCc2ccco2)c1 (configuration not stated),0,0,0,0,0,0
